# According to PubChem BioAssay:
# Results filed as inconclusive are left out. Active and inactive are the calls of the source.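 The calls were made as follows, unless noted: active = normalized viability below 100% at a tested concentration; inactive = the rest.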
# How the values were obtained:
# [1] = growth inhibition of DIPG glioma cells, dose response, cell-based, SU-DIPG-XVII, MIPE5.0, CellTiter-Glo, qHTS (AID 1347060; cut-off not given, nearly all actives have AC50 up to about 26 µM;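 also: cells exposed to compound for 48 hours before viability readout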); settings: SU-DIPG-XVII viability, CellTiter-Glo ATP luminescence
# [2] = growth inhibition of DIPG glioma cells, dose response, cell-based, SU-DIPG-XIII, MIPE4.0, CellTiter-Glo, qHTS (AID 1347061; cut-off not given, nearly all actives have AC50 up to about 37 µM;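 also: cells exposed to compound for 48 hours before readout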); settings: SU-DIPG-XIII viability, CellTiter-Glo ATP luminescence
# [3] = growth inhibition of DIPG glioma cells, dose response, cell-based, JHH-DIPG-1, MIPE4.0, CellTiter-Glo, qHTS (AID 1347062; cut-off not given, nearly all actives have AC50 up to about 27 µM;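 also: cells exposed to compound for two days before readout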); settings: JHH-DIPG-1 viability, CellTiter-Glo ATP luminescence
# [4] = growth inhibition of DIPG glioma cells, dose response, cell-based, SU-DIPG-IV, MIPE4.0, CellTiter-Glo, qHTS (AID 1347063; cut-off not given, nearly all actives have AC50 up to about 30 µM;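 also: compound exposure lasted 48 hours before the viability readout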); settings: SU-DIPG-IV viability, CellTiter-Glo ATP luminescence
# [5] = growth inhibition of DIPG glioma cells, dose response, cell-based, SU-DIPG-XIII, MIPE5.0, CellTiter-Glo, qHTS (AID 1347064; cut-off not given, nearly all actives have AC50 up to about 23 µM;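 also: cells exposed to compound for 48 hours before the viability read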); settings: SU-DIPG-XIII viability, CellTiter-Glo ATP luminescence
# [6] = viability loss in pontine glioma line – cell-based, SU-DIPG-XXV, MIPE5.0, CellTiter-Glo, qHTS, dose response (AID 1347065; cut-off not given, nearly all actives have AC50 up to about 26 µM;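 also: cells exposed to compound for 48 hours before ATP readout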); settings: CellTiter-Glo ATP luminescence
# [7] = SU-DIPG-VI glioma cell viability, MIPE4.0 library, CellTiter-Glo luminescence, qHTS (AID 1347066; cut-off not given, nearly all actives have AC50 up to about 30 µM;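 also: cells exposed to compound for 48 hours before readout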); settings: CellTiter-Glo ATP luminescence
# [8] = JHH-DIPG-1 glioma cell viability, MIPE5.0 library, CellTiter-Glo luminescence, qHTS (AID 1347067; cut-off not given, nearly all actives have AC50 up to about 26 µM;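 also: cells exposed to compound for 48 hours before readout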); settings: JHH-DIPG-1 glioma viability, CellTiter-Glo ATP luminescence
# [9] = SU-DIPG-XXV glioma cell viability, MIPE5.0 library, qHTS (AID 1347068; cut-off not given, nearly all actives have IC50 up to about 30 µM;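 also: cells exposed to compound for 48 hours before viability readout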)
# [10] = sensitizers of A549 cells to miR-34 induction, primary screen, imaging, A549 dox-inducible miR-34, nuclei and caspase counts (AID 1347080;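 active = compounds whose cell count with miR-34 switched on is under 0.7 times the count with it off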); settings: A549 miR-34 inducible, Hoechst nuclei count, 48 h
# [11] = modifiers of HSF1 nuclear foci, imaging, Selleck Cancer Library (AID 1347162; in the data active = plate-normalised HSF1 focus index below about 0.46); settings: human cells, at 10 µM; SSMD: measured here: HSF1 foci SSMD mean; cell count: measured here: cell number; plate-normalised HSF1 focus index: stronger effect = lower value
# [12] = survival rescue of mitochondrial mutant cells in low glucose, primary screen, MELAS cybrids, Rieske KO mouse fibroblasts, CellTiter-Glo (AID 1508586;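 active = mean z-score across replicates of 1.96 or higher in either the MELAS or the Rieske mutant cell line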;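 also: z relative to plate mean and SD of compound and empty wells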)
# [13] = ovarian cancer cell viability with rucaparib, profiling panel, oncology-focused library, rucaparib conditional (AID 1508598); settings: patient-derived ovarian cancer cells, CellTiter-Glo viability, 144 h, stronger effect = lower value
# [14] = LFS_MB_P medulloblastoma growth inhibition, cell-based, chromothripsis tumors, cisplatin or BGB combos (AID 1671449; in the data active = inhibition above about 80%;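 also: cells exposed for 96 hours; 0% = vehicle DMSO and 100% = killing by high DMSO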); settings: LFS_MB_P medulloblastoma cells
# [15] = HDN33 neuroblastoma growth inhibition, cell-based, chromothripsis tumors, cisplatin or BGB combos (AID 1671450; in the data active = inhibition above about 80%;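 also: cells exposed to compound for four days; 0% = vehicle DMSO and 100% = cell killing by high DMSO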); settings: HDN33 neuroblastoma cells, stronger effect = higher value
# [16] = ICB984 medulloblastoma cell growth inhibition, synergistic combos for chromothripsis tumors, cisplatin or BGB combos (AID 1671451; call rule not given here;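 also: cells exposed for 96 hours before readout; 0% = vehicle DMSO and 100% = killing by high DMSO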); settings: ICB984 medulloblastoma cells, drug combinations, stronger effect = higher value
# [17] = HTB85 osteosarcoma cell growth inhibition, synergistic combos for chromothripsis tumors, BGB or cisplatin IC20 combos (AID 1671453; in the data active = inhibition above about 80%;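 also: cells exposed for 96 hours before readout; 0% = vehicle DMSO and 100% = high DMSO killing control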); settings: HTB85 osteosarcoma cells, drug combinations, stronger effect = higher value
# [18] = MDA-MB-436 breast carcinoma cell growth inhibition, synergistic combos for chromothripsis tumors, BGB or cisplatin combos (AID 1671458; call rule not given here;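 also: cells exposed for 96 hours; 0% = vehicle DMSO and 100% = killing by high DMSO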); settings: MDA-MB-436 breast carcinoma growth inhibition, drug combinations, stronger effect = higher value
# [19] = growth inhibition of BT084 medulloblastoma cells, cell-based, ICGC_MB145, cisplatin and BGB IC40 combos (AID 1671461; in the data active = inhibition above about 80%;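 also: cells exposed to drugs for 96 hours; 0% = vehicle DMSO and 100% = high DMSO full killing control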); settings: drug combinations, stronger effect = higher value
# [20] = growth inhibition of RCMB18 medulloblastoma cells, cell-based, cisplatin and BGB IC40 combos (AID 1671462; in the data active = inhibition above about 80%;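 also: cells exposed to compound for four days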); settings: stronger effect = higher value
compound,measurement,setting,value
O=c1cc(N2CCOCC2)oc2c(-c3cccc4c3sc3ccccc34)cccc12,AC50,[1],13.2 µM (active)
same,outcome,[2],inactive
same,AC50,[3],23.5 µM (active)
same,AC50,[4],14.8 µM (active)
same,AC50,[5],16.6 µM (active)
same,AC50,[6],14.8 µM (active)
same,AC50,[7],18.7 µM (active)
same,AC50,[8],16.6 µM (active)
same,IC50,[9],29.5 µM (active)
same,fold change,"[10]; stronger effect = lower value, cell number ratio, induced over uninduced",0.901 (inactive)
same,fold change,[10]; measured here: relative caspase fold change +Dox/-Dox,0.761
same,cell count,"[10]; measured here: total cells with miR-34 induction, stronger effect = lower value",6010
same,cell count,[10]; measured here: total cells without miR-34 induction,6670
same,SSMD,[11],-0.228
same,cell count,[11],7060
same,plate-normalised HSF1 focus index,[11],0.984 (inactive)
same,z-score,"[12]; MELAS cybrid survival, CellTiter-Glo 48 h, stronger effect = higher value",-0.264 (inactive)
same,z-score,"[12]; Rieske KO mouse fibroblast survival, CellTiter-Glo 72 h",1.08
same,viability,"[13]; at 0.000305 µM, OCI-C5x cells, with rucaparib 10 µM, 100% = cells with rucaparib alone",98.4% (active)
same,viability,"[13]; at 0.000305 µM, OCI-C5x cells, without rucaparib",106% (inactive)
same,viability,"[13]; at 0.000305 µM, OCI-P5x cells, with rucaparib 20 µM, 100% = cells with rucaparib alone",104% (inactive)
same,viability,"[13]; at 0.000305 µM, OCI-P5x cells, without rucaparib",99.9% (active)
same,viability,"[13]; at 0.00122 µM, OCI-C5x cells, with rucaparib 10 µM, 100% = cells with rucaparib alone",100% (inactive)
same,viability,"[13]; at 0.00122 µM, OCI-C5x cells, without rucaparib",104% (inactive)
same,viability,"[13]; at 0.00122 µM, OCI-P5x cells, with rucaparib 20 µM, 100% = cells with rucaparib alone",103% (inactive)
same,viability,"[13]; at 0.00122 µM, OCI-P5x cells, without rucaparib",102% (inactive)
same,viability,"[13]; at 0.00488 µM, OCI-C5x cells, with rucaparib 10 µM, 100% = cells with rucaparib alone",101% (inactive)
same,viability,"[13]; at 0.00488 µM, OCI-C5x cells, without rucaparib",103% (inactive)
same,viability,"[13]; at 0.00488 µM, OCI-P5x cells, with rucaparib 20 µM, 100% = cells with rucaparib alone",107% (inactive)
same,viability,"[13]; at 0.00488 µM, OCI-P5x cells, without rucaparib",99% (active)
same,viability,"[13]; at 0.0195 µM, OCI-C5x cells, with rucaparib 10 µM, 100% = cells with rucaparib alone",98.9% (active)
same,viability,"[13]; at 0.0195 µM, OCI-C5x cells, without rucaparib",103% (inactive)
same,viability,"[13]; at 0.0195 µM, OCI-P5x cells, with rucaparib 20 µM, 100% = cells with rucaparib alone",107% (inactive)
same,viability,"[13]; at 0.0195 µM, OCI-P5x cells, without rucaparib",92.1% (active)
same,viability,"[13]; at 0.0781 µM, OCI-C5x cells, with rucaparib 10 µM, 100% = cells with rucaparib alone",108% (inactive)
same,viability,"[13]; at 0.0781 µM, OCI-C5x cells, without rucaparib",98% (active)
same,viability,"[13]; at 0.0781 µM, OCI-P5x cells, with rucaparib 20 µM, 100% = cells with rucaparib alone",98.6% (active)
same,viability,"[13]; at 0.0781 µM, OCI-P5x cells, without rucaparib",90.1% (active)
same,viability,"[13]; at 0.313 µM, OCI-C5x cells, with rucaparib 10 µM, 100% = cells with rucaparib alone",97% (active)
same,viability,"[13]; at 0.313 µM, OCI-C5x cells, without rucaparib",99% (active)
same,viability,"[13]; at 0.313 µM, OCI-P5x cells, with rucaparib 20 µM, 100% = cells with rucaparib alone",99.1% (active)
same,viability,"[13]; at 0.313 µM, OCI-P5x cells, without rucaparib",91.6% (active)
same,viability,"[13]; at 1.25 µM, OCI-C5x cells, with rucaparib 10 µM, 100% = cells with rucaparib alone",101% (inactive)
same,viability,"[13]; at 1.25 µM, OCI-C5x cells, without rucaparib",108% (inactive)
same,viability,"[13]; at 1.25 µM, OCI-P5x cells, with rucaparib 20 µM, 100% = cells with rucaparib alone",95.4% (active)
same,viability,"[13]; at 1.25 µM, OCI-P5x cells, without rucaparib",85.4% (active)
same,viability,"[13]; at 5 µM, OCI-C5x cells, with rucaparib 10 µM, 100% = cells with rucaparib alone",66.1% (active)
same,viability,"[13]; at 5 µM, OCI-C5x cells, without rucaparib",89.5% (active)
same,viability,"[13]; at 5 µM, OCI-P5x cells, with rucaparib 20 µM, 100% = cells with rucaparib alone",49.8% (active)
same,viability,"[13]; at 5 µM, OCI-P5x cells, without rucaparib",78.7% (active)
same,inhibition,"[14]; at 0.5 µM, stronger effect = higher value",-9.52% (inactive)
same,inhibition,"[14]; measured here: combination with BGB IC20, at 0.005 µM",-35.2%
same,inhibition,"[14]; measured here: combination with BGB IC40, at 0.005 µM",-73.8%
same,inhibition,"[14]; measured here: combination with BGB IC40, at 0.05 µM",-46%
same,inhibition,"[14]; measured here: combination with cisplatin, at 0.5 µM, stronger effect = higher value",-30%
same,inhibition,"[14]; measured here: combination with cisplatin, at 5 µM, stronger effect = higher value",-29.6%
same,inhibition,"[15]; BGB combo, at 5 µM",-83.5%
same,inhibition,[15]; at 0.5 µM,-25.6% (inactive)
same,inhibition,"[15]; cisplatin combo, at 5 µM",-52%
same,inhibition,"[15]; measured here: with BGB IC20 combination, at 0.5 µM",-33.3%
same,inhibition,"[15]; measured here: with cisplatin IC20 combination, at 0.5 µM",-8.96%
same,inhibition,"[15]; single agent, at 5 µM",-28.3%
same,inhibition,"[16]; BGB IC20 combo, at 0.005 µM",-21.3%
same,inhibition,"[16]; BGB IC40 combo, at 0.005 µM",-19.1%
same,inhibition,"[16]; BGB IC40 combo, at 0.05 µM",-12.3%
same,inhibition,[16]; at 0.5 µM,-40.4% (inactive)
same,inhibition,"[16]; cisplatin combo, at 0.05 µM",-18%
same,inhibition,"[16]; cisplatin combo, at 0.5 µM",-48.2%
same,inhibition,"[16]; cisplatin combo, at 5 µM",-17.2%
same,inhibition,"[16]; measured here: 5 uM single agent, at 5 µM",-2.07%
same,inhibition,[17]; at 0.5 µM,-12.3% (inactive)
same,inhibition,"[17]; measured here: with BGB IC20, at 0.5 µM",1.92%
same,inhibition,"[17]; measured here: with BGB IC20, at 5 µM",-7.86%
same,inhibition,"[17]; measured here: with cisplatin IC20, at 0.5 µM",-21.1%
same,inhibition,"[17]; measured here: with cisplatin IC20, at 5 µM",-6.63%
same,inhibition,"[17]; single agent, at 5 µM",12.4%
same,inhibition,[18]; at 0.5 µM,-3.85% (inactive)
same,inhibition,"[18]; measured here: BGB combination, at 0.5 µM",6.02%
same,inhibition,"[18]; measured here: BGB combination, at 5 µM",9.28%
same,inhibition,"[18]; measured here: cisplatin combination, at 0.5 µM",-13%
same,inhibition,"[18]; measured here: cisplatin combination, at 5 µM",5.38%
same,inhibition,[19]; at 0.5 µM,-28.7% (inactive)
same,inhibition,"[19]; cisplatin combination, at 0.5 µM",-22.9%
same,inhibition,"[19]; cisplatin combination, at 5 µM",-216%
same,inhibition,"[19]; measured here: BGB IC40 combination 0.05 uM, at 0.05 µM",-22.7%
same,inhibition,"[19]; single agent, at 5 µM",-20.5%
same,inhibition,[20]; at 0.5 µM,-29.6% (inactive)
same,inhibition,"[20]; cisplatin combo, at 5 µM",-34.8%
same,inhibition,"[20]; measured here: BGB IC40 combination, at 0.05 µM",-8.83%
same,inhibition,"[20]; measured here: combination with cisplatin, at 0.5 µM",-51.5%
same,inhibition,"[20]; single agent, at 5 µM",0.048%
